This is part of a sample that, as a whole, favours compounds with a hit. Of some 79,000 tested, about 15% had one in any assay. No stated cut-off is given here; in the data, active means growth inhibition above about 70%; inactive means the rest.
How the values were obtained:
[1] = NCI Yeast Anticancer Drug Screen. Data for the rad50 strain (AID 155);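 further: 0% = growth of vehicle-only cultures of the same strain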; settings: S. cerevisiae rad50 strain growth inhibition; at 50.0 µM; stronger effect = higher value
Method in brief: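 Compounds were tested on a yeast strain with an engineered DNA damage repair alteration; the reported value is growth inhibition normalised to vehicle treatment.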

[2] = NCI Yeast Anticancer Drug Screen. Data for the mec2-1 strain (AID 157); settings: S. cerevisiae mec2-1 strain, at 50.0 µM, stronger effect = higher value
Method in brief: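 Readout is yeast growth inhibition, normalised to vehicle-treated controls, in the mec2-1 strain exposed to compound.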

[3] = NCI Yeast Anticancer Drug Screen. Data for the sgs1 mgt1 strain (AID 161);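 further: 0% = growth of cultures given vehicle only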; settings: S. cerevisiae sgs1 mgt1 strain, at 50.0 µM, stronger effect = higher value
Method in brief: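 Compounds are added to genetically altered yeast, and growth is compared with cultures given vehicle alone to give percent inhibition.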

[4] = NCI Yeast Anticancer Drug Screen. Data for the cln2 rad14 strain (AID 165);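 further: 0% = growth equal to vehicle treated cultures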; settings: S. cerevisiae cln2 rad14 strain, at 50.0 µM, stronger effect = higher value
Method in brief: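 Relative to vehicle controls, growth inhibition of compound-treated cln2 rad14 yeast was recorded.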

[5] = NCI Yeast Anticancer Drug Screen. Data for the bub3 strain (AID 167); settings: S. cerevisiae bub3 mutant strain, at 50.0 µM, stronger effect = higher value
Method in brief: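 Growth of a checkpoint-deficient yeast mutant is measured after compound exposure. Values represent inhibition relative to vehicle.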

[6] = NCI Yeast Anticancer Drug Screen. Data for the mlh1 rad18 strain (AID 175); settings: S. cerevisiae mlh1 rad18 strain growth inhibition; at 50.0 µM; stronger effect = higher value
Method in brief: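 Test agents were incubated with a yeast strain of defined genotype (DNA damage repair defect). Inhibition of growth was derived by comparison with vehicle-exposed cultures.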

Measured: growth inhibition

O=C(C(F)(F)Cl)C(F)(F)Cl
inactive: [1] 13.8% | [2] -14.9% | [3] 6.85% | [4] 15.6% | [5] -15.2% | [6] 24.3%

O=C(CCCN1CCC2(CC1)C(=O)NCN2c1ccccc1)c1ccccc1
inactive: [1] -17.6% | [2] -2.65% | [3] -0.85% | [4] -18.4% | [5] 2.35% | [6] -2.15%

C1C2CC3C1C1CN3C21 (stereo not drawn)
inactive: [1] 16.9% | [2] 2.65% | [3] 5.45% | [4] -28% | [5] -8.8% | [6] 12.2%

— PubChem BioAssay (NCI)
